# Measurements from PubChem BioAssay (EPA / NIEHS).
# Several values for one entry are separate records, joined by “and”; a condition that tells them apart may be missing. Equal values may be shown once. Activity calls are given as the source filed them. Rule for the calls: active = hit-call score of the fitted dose curve at least 0.9, where 1 is the maximum; inactive = score below 0.9.
# Read-out: Intercellular Adhesion Molecule 1 (ICAM1), ICAM1 (gene 3383)
# Assay: BSK_BF4T_ICAM1: BioMAP Diversity Plus: BF4T Assay for Intercellular Adhesion Molecule 1 (ICAM1) Biomarker Activity (AID 2284260)
# Conditions: primary human bronchial epithelial cells with fibroblasts
# Procedure: BSK_BF4T is a cell-based, multiplexed-readout assay that uses bronchial epithelial cells and dermal fibroblasts, a human vascular primary cell, with measurements taken at 24 hours after chemical dosing in a microplate: 96-well plate.BSK_BF4T_ICAM1 is an assay component measured in the BSK_BF4T assay. It measures ICAM-1 antibody related to regulation of gene expression using ELISA technology.Data from the assay component BSK_BF4T_ICAM1 was analyzed at the endpoint, BSK_BF4T_ICAM1, in the positive analysis fitting direction relative to DMSO as the negative control and baseline of activity. Using a type of binding reporter, gain or loss-of-signal activity can be used to understand protein changes. To generalize the intended target to other relatable targets, this assay endpoint is annotated to the 'cell adhesion molecules' intended target family, where the subfamily is 'Immunoglobulin CAM'.
# The levels of cell surface (or secreted, indicated by the prefix "s") biomarker endpoints were measured by ELISA. Overt cytotoxicity to cells in confluent adherent cultures (all systems other than the BT system) was assessed by measuring total protein levels using sulforhodamine B (SRB) staining in parallel cultures at the time of biomarker measurements, indicated as SRB endpoints. For proliferation assays for adherent cell types, individual cell types are cultured at sub-confluence and relative cell numbers quantified by SRB staining at time points optimized for each system (48 h: 3C and CASM3C systems; 72 h: BT and HDF3CGF systems; 96 h: SAg system). SRB was performed by staining cells with 0.1% SRB after fixation with 10% TCA and reading wells at 560 nm.Viability and proliferation of PBMC (T cells) was quantified by Alamar Blue reduction for the SAg and BT systems. For PBMC viability (referred to as PBMC Cytotoxicity within the assay endpoint names), cells were plated (75,000/well in a 96-well plate) and then chemical samples added for 1 h before addition of activators, SEB and TSST-1 (20 ng/mL final concentration each). Cells were incubated for 90 h. Then, Alamar Blue (20 uL/well) (Invitrogen, Cat DAL1100) was added for 6 h, and the plates were read with a fluorescence microplate reader at 546/580 nm (excitation/emission). For PBMC proliferation, cells were plated and activated as above but incubated for only 16 h prior to addition of Alamar Blue. Plates were read after 6 h.
SMILES,outcome,AC50
OCC(F)(F)C(F)(F)C(F)(F)C(F)(F)C(F)(F)C(F)(F)C(F)(F)C(F)(F)C(F)(F)C(F)(F)C(F)(F)F,inactive,–
O=P(O)(O)CCC(F)(F)C(F)(F)C(F)(F)C(F)(F)C(F)(F)C(F)(F)C(F)(F)C(F)(F)F,inactive,–
O=C(CC(=O)C(F)(F)C(F)(F)C(F)(F)F)c1cccs1,–,20 µM (active) and 18.8 µM (active)
O=S(=O)(O)C(F)(F)C(F)(F)C(F)(F)C(F)(F)C(F)(F)C(F)(F)C(F)(F)C(F)(F)C(F)(F)C(F)(F)F,inactive,–
O=C(O)C(F)(F)OC(F)(F)C(F)(F)OC(F)(F)C(F)(F)OC(F)(F)C(F)(F)C(F)(F)C(F)(F)F,–,8.19 µM (active) and 7.58 µM (active)
O=C(O)CCC(F)(F)C(F)(F)C(F)(F)C(F)(F)C(F)(F)F,inactive,–
O=C(O)CCC(F)(F)C(F)(F)C(F)(F)C(F)(F)C(F)(F)C(F)(F)F,inactive,–
O=P(O)(O)CCC(F)(F)C(F)(F)C(F)(F)C(F)(F)C(F)(F)C(F)(F)F,inactive,–
CN(Cc1cnc2nc(N)nc(N)c2n1)c1ccc(C(=O)N[C@@H](CCC(=O)O)C(=O)O)cc1,inactive,–
C=CC(=O)OCCC(F)(F)C(F)(F)C(F)(F)C(F)(F)C(F)(F)C(F)(F)C(F)(F)C(F)(F)F,inactive,–
CN(CCO)S(=O)(=O)C(F)(F)C(F)(F)C(F)(F)C(F)(F)C(F)(F)C(F)(F)C(F)(F)C(F)(F)F,inactive,–
